# Shown are actives, neighbours in structure and some others; about 21% of the full set was active somewhere.
# Cycloheximide cs: counter-screen hit for Shiga toxin inhibitors, cycloheximide | actives 12% (n = 300,000) | cell reporter, cycloheximide protein synthesis inhibition counterscreen | AID 2314 | max response, %; in the data active means max response mostly above about 13%, no sharp cut-off; inactive means mostly below about 14%; further: read at 38.3 µM for the half of the compounds with a filed dose; 0% is about no effect
# HCV inhibitor: blocks hepatitis C virus; Potency, µM (titrated, usually from 41.8 µM), for inactives: at the top dose activity change, negative = inhibition, hits mostly inhibitors; actives 3.4% (n = 340,000); Huh7.5.1 HCVcc-Cre infection, luciferase reporter, 44 h; AID 651820; further: potency means the concentration at half of the fitted maximal effect; on the % scale 0 is the no-effect control and ±100 the full control effect
#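 Infectious HCVcc-Cre (~0.5 moi) was added to cells just after compound, with cells seeded 4 h earlier at 1,000 per well. Luciferase activity after 44 h culture reported infection; substrate was incubated 15 min at room temperature before reading.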
# Shiga inhibitor: blocks Shiga toxin action in Vero cells; Vero cells, Shiga toxin protein synthesis inhibition reporter; inhibition, % at 38.7 µM; actives 9.2% (n = 290,000); in the data active means inhibition mostly above about 28%, no sharp cut-off; inactive means mostly below about 43%; further: 0% is about no effect
# AMA1 RON2 block: AMA1-RON2 (P. falciparum) interaction inhibition. AlphaScreen AMA1-biotinylated RON2 peptide binding. Potency, µM (series often up to 58.2 µM), inactives show top-dose activity change, negative = inhibition, hits mostly inhibitors. actives 0.2% (n = 360,000). AID 720542;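 further: potency means the concentration at half of the fitted maximal effect; 0% = vehicle wells and -100% = peptide control; nearly all actives have a fitted effect of over 45% in size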
#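 AMA1 (3D7) with his tag at 25 nM final met compounds first, then biotinylated RON2 peptide at 25 nM; detection used donor plus acceptor beads, 10 µg/mL apiece, read by AlphaScreen after 30 min at room temperature.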
# Pf growth 96h: P. falciparum growth inhibition at 96 hours; actives 6.9% (n = 320,000); P. falciparum luciferase reporter growth, 96 h; Potency, µM (highest dose often 28.7 µM), inactives show at the highest dose activity change, negative = inhibition, most hits filed as inhibitors; further: potency means the concentration at half of the fitted maximal effect; on the % scale 0 is the no-effect control and ±100 the full control effect
#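 Erythrocytes infected with luciferase-expressing P. falciparum were dispensed at 2% hematocrit and 0.05% parasitemia (final), then incubated with compounds 96 hours at 37 C in 5% CO2. Luminescence after detection reagent addition reported growth.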
# Pf growth 48h: inhibits P. falciparum growth in the first generation, 48 h; P. falciparum luciferase growth in erythrocytes, 48 h; Potency, µM (titrated, usually from 28.7 µM), for inactives: at the top dose activity change, negative = inhibition, usual class: inhibitors; actives 5.9% (n = 310,000); AID 504832; further: potency means the concentration at half of the fitted maximal effect; on the % scale 0 is the no-effect control and ±100 the full control effect
#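 Compounds are pin-transferred into medium, infected erythrocytes (2% hematocrit, 0.1% parasitemia final) are added, and plates sit one parasite generation at 37 C in 5% CO2. Detection reagent is then added and luminescence measured.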
# * = called active by the depositor; ? = inconclusive; nt = no result given; ! = not active in a repeat; [ ] = remark or other dose. Unless noted, the call rests on the fitted dose curve; in most records, active means well fitted curve in the direction sought with a large enough effect; inconclusive means small, poorly fitted or top-dose-only effect, or another doubt; inactive means no such curve, though single readings can be large; an effect the other way counts as inactive or inconclusive.
SMILES,Cycloheximide cs,HCV inhibitor,Shiga inhibitor,AMA1 RON2 block,Pf growth 96h,Pf growth 48h
Cc1ccccc1NC(=O)c1ccc2c(c1)OCCO2,18.1*,5.0%,136.9*,1.8%,-16.9%,97.4%
C=CCN(C#N)c1nc(OC)nc(N2CCCC2)n1,1.6,?,-18.7,-14.7%,53.9%,?
CCOC(=O)c1c(NC(=O)C(C)Sc2nnc(C)c(=O)[nH]2)sc2c1CCCC2 (configuration not stated),-4.6,2.3%,4.3,7.2%,45.6%,11.3%
CSCCC(NC(=O)c1ccc([N+](=O)[O-])cc1Cl)C(=O)OC(C)C(=O)NCc1ccco1 (configuration not stated),nt,0.2%,nt,-12.4%,53.2%,2.5%
C=CCNCCCCOc1c(Cl)cc(C)cc1Br,-7.1,12.0%,-5.1,-4.3%,-60.0%,9.28µM*
COc1ccc(CNc2nc3ccccc3n2C)c(O)c1,38.6*,-2.1%,69.3*,0.4%,-6.7%,0.0%
CCCCn1c(N)c(N(CC(C)C)C(=O)CSc2nnc(C)n2-c2ccccc2)c(=O)[nH]c1=O,nt,9.9%,nt,-1.5%,nt,nt
COc1ccc(NC(=S)c2ccc(N(C)C)cc2)cc1,54.1*,10.8%,57.7*,2.6%,32.4%,152.6%
COc1ccc(CN2C(=O)CNC2=S)cc1,-4.5,10.9%,-6.6,39.1%,-6.3%,20.9%[0.00184 µM]
CCCCN(C(=O)Cc1cccs1)c1nnc(-c2cccnc2)s1,20.0*,4.9%,44.0*,-5.8%,-17.5%,16.9%
COc1ccc(F)cc1C(=O)C1CCCN(Cc2ccc(Sc3nncn3C)o2)C1 (configuration not stated),-4.9,3.8%,27.1,-6.8%,?,-6.5%
COc1cc(CNC(C)(C)C)cc(Br)c1OCc1cccs1,-6.2,20µM*,-7.4,-4.1%[11.6 µM],19.0%,?
O=C(CCCN1C(=O)/C(=C/c2ccccc2Cl)SC1=S)Nc1ccccn1,-4.2,?,-8.6,-14.5%,?,-18.1%
O=C(COc1ccc(F)cc1)Nc1nnc(C2CCCCC2)s1,-3.6,1.6%,-3.8,-11.8%,1.5%,?
COc1ccc(C)cc1N(CC(=O)NCCN1CCOCC1)S(=O)(=O)c1ccccc1,nt,17.3%,nt,-6.9%,?,4.0%
COc1cc(CNCc2ccccn2)ccc1OCc1c(Cl)cccc1Cl,1.1,11.2µM*,9.5,6.2%,?,?
O=C(O)CC/C(=N\Nc1ccc([N+](=O)[O-])cc1S(=O)(=O)N1CCOCC1)c1cccs1,0.8,-25.6%,-5.5,13.4%,?,?
O=C1O[C@@H](c2ccccc2)C[C@@H](O)C(=O)CCc2ccccc21,nt,nt,nt,3.5%,nt,nt
CC[C@@H]1[C@H]2CCCC(=O)N3CC[C@@H](C[C@@H]1OC(=O)Nc1ccccc1)[C@@H]23,1.3,?,-14.7,4.4%,2.33µM*,?
CCCCNC(=O)COC(=O)c1c2c(nc3ccccc13)/C(=C\c1cccs1)CC2,nt,2.82µM*,nt,51.8%,nt,nt
Cc1ccc2[nH]cc(C(=O)CCl)c2c1,8.1,25.1µM*,-3.6,-0.5%,-23.8%,?
CCCNC(=O)c1ccccc1NC(=O)c1ccccc1N(C)S(=O)(=O)c1ccc(C)cc1,-0.3,?,-1.3,-3.1%,11.0%,8.28µM*
Cc1cccc(/N=C/c2c(O)[nH]c3ccccc23)n1,46.1*,-29.0%,91.6*,6.0%,?,115.9%
O=C(Cn1cnc2ccccc2c1=O)NCCC(=O)Nc1ccc(F)cc1,-2.5,1.0%,16.4,-1.4%,2.7%,20.3%
CCc1ccc(CNC(=O)CCC(=O)N2Cc3cccc(OC)c3Oc3ncccc32)cc1,10.5,0.3%,-1.1,-1.0%,-22.3%,?
SMILES,Cycloheximide cs,HCV inhibitor,Shiga inhibitor,AMA1 RON2 block,Pf growth 96h,Pf growth 48h
COc1ccc(CCNC(=O)Nc2ccc([N+](=O)[O-])cc2)cc1OC,-1.1,?,-2.4,-4.6%,7.2%,5.0%[5.75 µM]
COc1ccccc1C(=O)COC(=O)c1cc(S(=O)(=O)N2CCCCC2)ccc1N1CCOCC1,nt,-20.7%,nt,-1.1%,?,9.28µM*
Cc1ccc(-c2nn(-c3ccccc3)cc2CSC(=N)N)cc1,-3.3,?,-23.0,9.0%,1.65µM*,?
COCCNC(=O)CN1CCC(NC(=O)Nc2ccc(C(F)(F)F)cc2)CC1,-1.3,11.2µM*!,4.9,-7.0%,-101.1%,-9.1%
CN(C)c1ccc(C(=O)c2ccc(O)cc2O)cc1,29.2*,-20.6%,53.9*,?,351.7%,249.6%
COc1ccccc1Nc1nnc(SCC(=O)c2cc(C)n(CC3CCCO3)c2C)s1 (configuration not stated),-1.7,?,-11.8,-3.3%,4.65µM*,10.4µM*
Cc1cc(N2CCCCC2)nc(SCc2ccc(C#N)cc2)n1,-1.5,?,19.6,-5.3%,nt,14.7µM*
CCN(CC)S(=O)(=O)c1ccc(N/N=C/c2ccc(O)cc2O)nc1,-0.9,?,2.2,5.4%,3.7µM*,2.33µM*
Cc1ccc(/C=C/S(=O)(=O)NCCC(=O)NCc2ccc(F)cc2)cc1,nt,-16.5%,nt,0.3%,17.6%,?
COc1ccc(C(CC(=O)c2ccc(C)cc2)Nc2ccc([N+](=O)[O-])cc2)cc1 (configuration not stated),28.4*,12.6µM*,18.8,-23.1%,?,36.1%
CCOC(=O)CC(=O)CSc1nc2ccccc2c(=O)n1-c1ccc(C(=O)N2CCOCC2)cc1,-4.6,nt,-4.8,8.5%,nt,1.65µM*
CCCc1c(CC)c(=N)c2ccccc2n1C,7.6,-4.4%,36.9,19.3%,1.9%,0.329µM*
COc1cccc(C(=O)c2c(C)c(CCC#N)n3ccccc23)c1,5.9,?,15.2,-6.8%,24.6%,2.7%
Cc1ccccc1N(C(=O)Cn1nnc2ccccc21)C(C(=O)NCc1ccco1)c1ccncc1 (configuration not stated),-3.6,-5.6%,22.5,0.8%,nt,?
CN(C)CCOCCOc1ccc(Cl)cc1C(C)(C)C,-2.6,?,-11.3,?,483.8%,?
O=C(NCCCN1CCOCC1)c1ccc2c(c1)N(Cc1ccccc1F)C(=O)c1ccccc1S2=O (configuration not stated),-7.7,-13.0%,-8.1,11.9%,14.7µM*,-24.2%
CCN1CCN(CCNC(=O)CCCn2nc(C)c3c(C)n(-c4ccc(C)cc4)nc3c2=O)CC1,-2.6,-12.5%,-7.7,-3.7%,?,-14.3%
O=c1[nH]c2c(c(=O)[nH]1)OCN(Cc1ccccc1)C2,nt,2.0%,nt,77.5%,nt,nt
CCOC(=O)c1[nH]c(COC(=O)c2ccccc2NC(=O)c2ccco2)c(C(=O)OCC)c1C,14.7,?,-17.6,-6.3%,?,11.7µM*
COc1ccc(CCNC(=O)COc2ccc(N(C)S(=O)(=O)c3ccc(C)cc3)cc2)cc1OC,-5.3,?,-13.8,0.5%,1.8%,-22.2%
COc1ccc(CN(C)C(C)C(=O)Nc2ccc(S(=O)(=O)N3CCCC3)cc2)c(OC)c1OC (configuration not stated),0.1,nt,-17.8,nt,4.15µM*,7.38µM*
COc1ccc(NC(=O)CSc2nccn2Cc2ccc(F)cc2)cc1,2.5,nt,9.6,-9.5%,13.2%,2.7%
CCCNC(=O)C1(C)CCCN(Cc2ccccc2C#N)C1 (configuration not stated),nt,nt,nt,8.2%,nt,nt

# Screens from PubChem BioAssay.
